According to the supplement of paper PMC6522484:
± gives the standard deviation of the averaged measurements.

Assays:
DLD1 [1] = test: cell viability (CellTiter-Glo) relative to plate median (fraction of plate median); higher = more viable cells; conditions: 5 µM; treatment time 24 h; reporter: 7TFP
Outline: (§1)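 On parallel plates, a Tecan F500 reader recorded either firefly luciferase or CellTiterGlo luminescence. The plates held colorectal cancer cells stably transduced with lentiviral TCF/Wnt firefly luciferase reporters (7TFP or TCF4/Wnt), seeded in 384-well format and treated 24 h later with library compounds at a final 5 µM for 24 h. Per-well signals were normalised to the plate median (webcellHTS2, additive, no log transformation), and two independent replicates were averaged.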

HCT116 = test: as above; conditions: 5 µM; treatment time 24 h; reporter: TCF4/Wnt
Outline: as §1

SW480 [2] = test: as above; conditions: 5 µM; treatment time 24 h; reporter: 7TFP
Outline: as §1

DLD1 [3] = test: TCF/Wnt firefly luciferase reporter signal relative to plate median (fraction of plate median); higher = higher Wnt reporter signal; conditions: 5 µM; treatment time 24 h; reporter: 7TFP
Outline: as §1

SW480 [4] = test: as above; conditions: 5 µM; treatment time 24 h; reporter: 7TFP
Outline: as §1

Compound | cell viability (DLD1 [1]) | cell viability (HCT116) | cell viability (SW480 [2]) | TCF/Wnt firefly luciferase reporter signal (DLD1 [3]) | TCF/Wnt firefly luciferase reporter signal (SW480 [4])
N=C(NCCCCCCNC(=N)NC(=N)Nc1ccc(Cl)cc1)NC(=N)Nc1ccc(Cl)cc1 | 0.952 ± 0.031 | 1.02 ± 0.11 | 1.07 ± 0.028 | 1.07 ± 0.021 | 0.851 ± 0.052
COC(=O)[C@H]1[C@H]2C[C@H]3c4[nH]c5cc(OC)ccc5c4CCN3C[C@H]2C[C@@H](OC(=O)c2cc(OC)c(OC)c(OC)c2)[C@@H]1OC | 0.96 ± 0.057 | 1 ± 0.11 | 0.905 ± 0.011 | 1.18 | 0.9565 ± 0.0021
COc1cc(OC)cc(OC)c1 | 1.03 ± 0.028 | 1.02 ± 0.028 | 1.015 ± 0.0071 | 1.13 ± 0.028 | 1.1 ± 0.11
CCCc1cc(C(N)=S)ccn1 | 0.972 ± 0.022 | 1.05 ± 0.021 | 0.976 ± 0.063 | 1.015 ± 0.0071 | 1.04 ± 0.021
Clc1cccc(Cl)c1NC1=NCCN1 | 0.987 ± 0.033 | 0.925 ± 0.16 | 0.988 ± 0.013 | 1.065 ± 0.0071 | 1.01 ± 0.11
CC(=O)OCC(COC(C)=O)OC(C)=O | 0.905 ± 0.08 | 0.962 ± 0.082 | 0.948 ± 0.0099 | 0.929 ± 0.079 | 1 ± 0.011
CC[n+]1c(-c2ccccc2)c2cc(N)ccc2c2ccc(N)cc21 | 1.1 ± 0.014 | 1.1 ± 0.057 | 1.22 | 0.96 ± 0.085 | 1.08 ± 0.12
CC(=O)O[C@H]1C[C@@H](OC(C)=O)C(C)(C)C2CC(=O)[C@]3(C)C(CC[C@@]4(C)[C@H](C(=O)O)OC(=O)C5OC543)[C@]21C (stereo not given in full) | 0.985 ± 0.093 | 0.922 ± 0.028 | 1.01 ± 0.032 | 0.826 ± 0.027 | 0.95 ± 0.21
CC1(C)CC2C1CC[C@]1(CBr)CCC3C(CC(=O)O)C(=O)O[C@@]32C1 (stereo not given in full) [BROMO-3-HYDROXY-4-(SUCCIN-2-YL)-CARYOLANE gamma-LACTONE] | 0.95 ± 0.085 | 1.03 ± 0.079 | 0.987 ± 0.033 | 1.08 ± 0.035 | 1.095 ± 0.0071
COc1ccc(-c2oc3ccccc3c(=O)c2O)cc1OC | 0.969 ± 0.087 | 0.912 ± 0.024 | 1.05 | 0.923 ± 0.0099 | 1.18 ± 0.028
CCCCCCCCCCCCC[N+](C)(C)Cc1ccccc1 | 0.848 ± 0.095 | 0.743 ± 0.028 | 0.96 ± 0.057 | 0.725 ± 0.15 | 0.562 ± 0.074
CCOC(=O)C(C)(C)Oc1ccc(Cl)cc1 | 1.01 ± 0.021 | 0.981 ± 0.0071 | 0.971 ± 0.055 | 1.24 ± 0.021 | 1.04 ± 0.035
CO/C=C/C(=O)c1cc2cnc3c(=N)cc(NC(C)=O)c([nH]1)c23 [Lymphostin] | 1.08 ± 0.042 | 0.71 ± 0.12 | 1.14 ± 0.092 | 0.891 ± 0.011 | 0.947 ± 0.028
CC[C@H]1OC(=O)[C@H](C)[C@@H](O[C@H]2C[C@@](C)(OC)[C@@H](O)[C@H](C)O2)[C@H](C)[C@@H](O[C@@H]2O[C@H](C)C[C@H](N(C)C)[C@H]2O)[C@](C)(O)C[C@@H](C)/C(=N\OCOCCOC)[C@H](C)[C@@H](O)[C@]1(C)O | 1.03 ± 0.079 | 1.12 ± 0.26 | 1.12 ± 0.057 | 0.907 ± 0.13 | 1.03 ± 0.05
COc1cc(-c2oc3cc(O)ccc3c(=O)c2O)ccc1O | 1.03 ± 0.014 | 1.12 ± 0.078 | 1.055 ± 0.0071 | 1 ± 0.098 | 1.07 ± 0.035
